# ZTA DNA inh: counter-screen for EBNA-1 inhibitors: inhibitors of Epstein-Barr virus ZTA | 320,000 compounds, 0.15% hits | P03206 | inhibition, % at 11 µM | ZTA-DNA binding, fluorescence polarization; in the data active = inhibition above about 33%
# NCF1 inh: p47phox (human) inhibition; P14598; p47phox/p22phox peptide binding, fluorescence polarization, 2 h; inhibition, % at 24.7 µM; 220,000 compounds, 0.53% hits; AID 1274;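 active = inhibition above about 30%, limit read from the data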;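 note: 0% = p47phox with labelled peptide and 100% = labelled peptide alone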
# EBNA-1 inhibitor: blocks EBNA-1 binding to DNA; EBNA-1 DNA binding, fluorescence polarization; inhibition, % at 14.8 µM; 300,000 compounds, 0.34% hits; in the data active = inhibition above about 28%
# Rev-erbA mod: modulates human Rev-erb alpha binding to DNA; P20393; Rev-erbα–FITC-DNA binding, fluorescence polarization, 90 min; activity, % at 10 µM; 370,000 compounds, 0.79% hits; AID 1259318;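 active = activity above about 14%, limit read from the data; passing the limit was not always enough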;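 note: 0% = DMSO wells with 35 nM protein and 100% = DMSO wells with 750 nM protein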
# Target sequence (P20393 whole entry, looked up): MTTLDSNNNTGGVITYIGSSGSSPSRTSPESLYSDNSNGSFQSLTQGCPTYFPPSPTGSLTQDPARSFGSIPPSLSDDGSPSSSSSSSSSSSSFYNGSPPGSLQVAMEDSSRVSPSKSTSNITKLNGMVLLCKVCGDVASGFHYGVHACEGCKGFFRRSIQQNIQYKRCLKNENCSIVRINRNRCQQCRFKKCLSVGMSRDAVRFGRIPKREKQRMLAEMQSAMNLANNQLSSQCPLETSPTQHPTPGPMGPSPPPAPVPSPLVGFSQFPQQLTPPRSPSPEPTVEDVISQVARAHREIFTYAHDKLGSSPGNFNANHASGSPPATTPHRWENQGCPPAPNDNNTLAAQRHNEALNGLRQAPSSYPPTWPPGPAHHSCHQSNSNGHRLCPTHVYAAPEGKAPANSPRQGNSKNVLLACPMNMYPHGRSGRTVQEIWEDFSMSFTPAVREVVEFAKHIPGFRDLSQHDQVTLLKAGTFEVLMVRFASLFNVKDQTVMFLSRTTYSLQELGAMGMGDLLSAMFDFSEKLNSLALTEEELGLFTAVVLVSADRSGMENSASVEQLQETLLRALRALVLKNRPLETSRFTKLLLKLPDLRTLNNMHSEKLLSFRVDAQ
# PG9 binder: binds the HIV-1 gp120 antibody PG9. inhibition, % at 6.7 µM. 360,000 compounds, 0.43% hits. AID 624416. TR-FRET gp120-PG9 antibody binding; in the data active = inhibition above about 8.5%
# aDG glyco act: alpha-DG glycosylation activation | Pro5-aDG cells, alpha-DG glycosylation AlphaScreen (IIH6); 0% Pro5, 100% B10-LARGE cell signal | activation, % at 10 µM | 360,000 compounds, 0.22% hits;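 active = activation of at least 8% versus controls, or a plate z-score of at least 8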;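 note: Pro5 are CHO cells carrying HIG-tagged alpha-DG that lacks glycosylation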
# PG9 bind confirm: PG9 antibody binding, confirmed; inhibition, % at 6.7 µM; shares compounds with PG9 binder; TR-FRET PG9 antibody binding, biochemical; 1,500 compounds, 90% hits; in the data active = inhibition above about 9%
# PGV04 counter: PGV04 control antibody binding, counter-screen. inhibition, % at 6.7 µM. shares compounds with PG9 binder. 1,500 compounds, 95% hits. TR-FRET PGV04 antibody-gp120 binding, biochemical; in the data active = inhibition above about 9.5%
# * = called active by the depositor; x = no result given. In the library only some 1.9% were active in any assay of this set; here they are far more common.
SMILES,ZTA DNA inh,NCF1 inh,EBNA-1 inhibitor,Rev-erbA mod,PG9 binder,aDG glyco act,PG9 bind confirm,PGV04 counter
CC(=O)c1ccc(N2CCN(C(=O)COc3ccc(F)cc3)CC2)c(F)c1,-0.4,-9.4,0.7,1.6,0.2,0.3,x,x
Cc1cccc(CC2S/C(=N/c3cccc(C)n3)NC2=O)c1 (stereo not given),11.9,-10.5,3.2,15.5,12.9*,-0.1,18.0*,23.9*
Nc1ccn(C2O[C@H](CO)[C@@H](O)[C@@H]2O)c(=O)n1 (stereo not given in full),x,x,x,-5.8,x,x,x,x
CCC(C)(C)NC(=S)Nc1ccc(-c2nc3ccc(C)cc3s2)cc1,11.1,-30.8,3.2,-5.1,11.3*,-0.2,10.2*,23.5*
C#CCOCCOCCOCCNc1nc(N2CCN(C(=O)C([C@@H](C)CC)n3cc(C(N)COC(=O)C(F)(F)F)nn3)CC2)nc(N2CCN(C(=O)[C@H](CCCCN)n3cc(C(N)[C@H](C)CC)nn3)CC2)n1 (stereo not given in full),7.9,x,1.5,x,x,x,x,x
O=C(Nc1c(Br)cc2c(c1Br)Cc1ccccc1-2)C(Cl)Cl,x,x,x,13.6,28.1*,-0.2,24.6*,37.9*
Cc1ccc(NC(=O)C2CCCN(c3nnc(-n4cccc4)s3)C2)c(C)c1 (stereo not given),x,x,x,2.8,x,x,x,x
CC(=O)OC1CC(C)(C)N(OC(=O)c2ccc(N)cc2)C(C)(C)C1,7.8,-8.7,-2.3,-0.2,28.8*,0.0,31.6*,42.9*
CCc1ccccc1NS(=O)(=O)c1ccc2[nH]cc(C(=O)NC3CCCC3)c(=O)c2c1,7.4,-20.3,7.3,12.3,11.6*,-0.1,18.6*,19.6*
C#CCOCCOCCOCCNc1nc(N2CCN(C(=O)Cn3cc(CCCN=C(N)N)nn3)CC2)nc(N2CCN(C(=O)[C@H](Cc3ccc(O)cc3)n3cc(CCO)nn3)CC2)n1,x,x,x,-0.7,x,x,x,x
C=CCN1C=C2C(=O)C(C)(OC(=O)c3ccc(OC)cc3)C(=O)C(c3ccco3)=C2C=C1CCCC (stereo not given),-5.6,-17.8,-5.0,-3.6,9.7*,-0.3,15.8*,19.7*
COc1ccc2oc(=O)c(C(=O)NCc3ccc(C)cc3)cc2c1,-13.3,x,-9.8,3.5,8.8*,-0.1,16.0*,23.9*
COc1ccc(CN2C/C(=C/c3ccc(C)cc3)N3C(=O)C[C@@H](c4ccccc4)N=C23)c(OC)c1,x,x,x,2.3,x,x,x,x
O=S(=O)(CC1NCc2cc(F)ccc21)NCCc1ccccc1 (stereo not given),x,x,x,-1.9,x,x,x,x
CCOc1ccc(Nc2nc3c(C)cccc3cc2C#N)cc1,-8.4,x,-1.4,9.7,11.7*,0.4,15.5*,26.3*
COc1cccc2cc(C(=O)C3=C(O)C(=O)N(CCN(C)C)C3c3ccc(F)cc3)oc12 (stereo not given),-5.7,-3.3,-5.0,1.1,20.8*,0.0,31.1*,41.0*
O=C(CSc1nnc(Cc2cccs2)n1-c1ccc(Cl)cc1)Nc1ccc(OCc2ccccc2)cc1,x,x,x,-2.2,x,x,x,x
C/C=C(/C)C(=O)O[C@@H]1[C@H](OC(=O)C=C(C)C)c2c(ccc3ccc(=O)oc23)OC1(C)C,-1.1,-3.3,7.8,-6.7,3.2,0.2,x,x
COc1cccc(C2C(C(=O)c3cc4ccccc4o3)=C(O)C(=O)N2CCN(C)C)c1OC (stereo not given),14.4,x,1.0,-4.7,29.5*,-0.1,32.7*,53.9*
Cc1nnc(NC(=O)c2ccc(-c3ccc(Cl)cc3)o2)s1,-9.4,x,2.0,4.7,11.1*,-0.2,12.7*,27.1*
CCc1ccc(C(C)NC(=O)c2ccc(F)cc2)cc1 (stereo not given),-10.2,-12.3,-7.6,1.8,-0.1,0.3,x,x
COc1ccc2nc(NC(=O)c3cc(C)oc3C)sc2c1,13.2,-20.4,3.5,-0.7,0.4,-0.3,x,x
Nc1c(-c2ccc(Cl)cc2)nnn1-c1ccccc1,-2.0,-2.4,7.2,0.8,2.1,-0.2,x,x
Cc1ccc(C(=O)Nc2ccc(NC(=O)c3ccccc3Cl)c(C)c2)cc1,x,x,x,9.1,29.4*,0.5,26.3*,39.4*
CCOc1ccc2nc(NCCNC(=O)Nc3cccc(C)c3)c(C#N)cc2c1,8.5,-3.3,8.2,-0.9,9.8*,0.4,15.2*,32.2*
SMILES,ZTA DNA inh,NCF1 inh,EBNA-1 inhibitor,Rev-erbA mod,PG9 binder,aDG glyco act,PG9 bind confirm,PGV04 counter
CCN(CC)CCCN1C(=O)C(O)=C(C(=O)c2cc3cccc(OC)c3o2)C1c1ccncc1 (stereo not given),3.6,-15.8,-8.8,-1.2,15.2*,0.1,25.7*,37.4*
COc1ccc(-c2nc(C#N)c(N3CCN(c4ccccc4)CC3)o2)cc1,-1.5,-11.2,-11.0,2.5,-1.2,-0.3,x,x
CCN(CC)CCCN1C(=O)C(O)=C(C(=O)c2cc3ccccc3o2)C1c1ccccn1 (stereo not given),-0.3,-10.6,-9.1,-7.3,25.1*,-0.2,55.5*,72.5*
CCC[C@H]1[C@@H](OC(=O)NCc2ccc(C)o2)CC[C@@]23CCCN2C(=O)CCC[C@@H]13,x,x,x,4.6,x,x,x,x
CC(=O)c1c(C)[nH]c(C(=O)Nc2ccc(C)cc2Br)c1C,2.2,x,-6.6,0.3,10.3*,0.2,8.0,10.9*
COc1cccc(/C=C2\CC3(OC(=O)c4ccco4)CCCN2C3)c1 (stereo not given),x,x,x,11.6,x,x,x,x
COc1ccccc1Nc1nc2c(C)cccc2cc1C#N,-1.3,-18.0,-5.2,12.3,0.1,-0.4,x,x
CCOc1cccc(NC(=O)CSc2nc(C)c3c(c2C#N)CCCC3)c1,7.5,2.0,-4.8,19.3,12.0*,0.2,15.5*,28.6*
CNC(=O)[C@@H]1CC=C[C@@H]2CCN(c3ccccc3)C(=O)[C@@H]21,x,x,x,-1.2,x,x,x,x
CC(=O)Nc1cc(C(F)(F)F)ccc1N1CCOCC1,-10.7,-3.9,-8.0,-4.9,-1.0,-0.3,x,x
COc1ccc(C(=O)Nc2ccc(Cl)cc2C(=O)NCc2ccco2)cc1,-16.9,-13.3,19.0,16.6,11.4*,-0.2,-2.5,16.8*
CCOc1ccc(-c2cc(C(=O)OC)c3n(c2=O)CCC3)cc1,x,x,x,4.6,x,x,x,x
C[C@H](O)[C@@H]1CN2CCc3c([nH]c4c(-c5ccc6c(c5)OCO6)cccc34)[C@@H]2C[C@@H]1N(C)C(=O)Nc1ccccc1,x,x,x,-1.4,x,x,x,x
O=C(Nc1ccsc1C(=O)NC1CCCCC1)c1ccccc1,16.0,7.1,10.1,15.1,28.5*,0.1,24.9*,31.1*
CCOC(=O)[C@@]12CCCC3=C1N(CCC3)C(=O)[C@H]2CC(=O)NCc1ccc(C)o1,x,x,x,5.4,x,x,x,x
CCCC[n+]1ccn(-c2nc3ccccc3nc2[N-]S(=O)(=O)c2ccc(Cl)cc2)c1,0.7,-2.9,-10.4,20.5,17.2*,0.0,27.7*,34.5*

# Bioassay records (PubChem)
